In all, about 360,000 compounds went through this assay and about 3,800 (1.1%) were called active. The entries come from a sample that favours actives as a whole. Unmarked numbers belong to inactive results.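 The calls were made as follows: active = compounds causing at least 50% loss of cell viability in the single-dose screen, relative to plate controls; inactive = the rest.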
Experiment: viability loss with TRAIL in NB7+C8 cells, primary screen, TRAIL sensitizer project, cell-based, ATPlite luminescence (AID 624354)
Conditions: at 10 µM, hits give high values

Row | SMILES | inhibition (viability loss, TRAIL sensitization)
1 | Cc1cc(Br)cn2c(Cc3ccccc3C(F)(F)F)c(-c3ccc(Cl)cc3)nc12 | 22.1%
2 | CCOC(=O)C/C(C)=N\Nc1ccc([N+](=O)[O-])cc1[N+](=O)[O-] | -7.23%
3 | Cc1nc2cc(NCc3cccs3)ccc2n1C | 2.96%
4 | Cc1cc([N+](=O)[O-])ccc1NCc1cccc([N+](=O)[O-])c1 | 0.71%
5 | CCOc1ccc(-c2ccc(SCC(=O)N3CCOCC3)nn2)cc1 | 50.6% (active)
6 | CC(=O)Nc1ccc(S(=O)(=O)NC(C)C(=O)OCCOc2ccc(F)cc2)cc1 (stereo unspecified) | -1.76%
7 | CS(=O)(=O)c1ccc(C(=O)NNC(=O)c2cccs2)cc1 | -3.16%
8 | Cc1ccc(-c2ccnc3[nH]n(-c4ccccc4)c(=O)c23)cc1 | -11.3%
9 | COC(=O)CCSc1nccn1Cc1ccccc1 | -2.49%
10 | Cc1cc(C)n2nc(C(=O)OCC(=O)N(C)CC(=O)Nc3ccc(F)cc3)nc2n1 | 2.14%
11 | O=C(CNC(=O)c1cc(=O)[nH]c2ccccc12)Nc1ccc(F)c(F)c1 | -6.89%
12 | O=C(CN1C(=O)c2ccccc2S1(=O)=O)N1CCc2ccccc21 | 61.8% (active)
13 | CCCNC(=S)N1CCC(NC(=O)C23CC4CC(CC(C4)C2)C3)CC1 | 26.6%
14 | CC(C#N)OC(=O)c1cccnc1SCC(=O)Nc1ccc2c(c1)OCO2 (stereo unspecified) | 4.56%
15 | O=C(C[C@H]1C/C=C\C[C@@H](NC(=O)OCC2c3ccccc3-c3ccccc32)C(=O)O[C@@H](c2ccccc2)CNC1=O)N[C@H](CO)Cc1ccccc1 | 73.9% (active)
16 | C=CCN(c1ccc(C(=O)Nc2cc(C)cc(C)c2)cc1)S(C)(=O)=O | -8.04%
17 | COc1ccc(/C=N/Nc2ccccc2C(=O)O)cc1 | 55.9% (active)
18 | NNC(=O)C1CCCn2c1nc1sc3c(c1c2=O)CCCC3 (stereo unspecified) | 55.9% (active)
19 | Cc1cc([N+](=O)[O-])c(=O)[nH]c1C | 16.2%
20 | OC[C@@H]1CN(Cc2ccc(Cl)cc2)C[C@H](n2cnc3c(NCc4ccncc4)ncnc32)O1 | 0.808%
21 | Cc1ccc(SC(=O)COc2ccc(C)c(C)c2)cc1 | 3.37%

Row | SMILES | inhibition (viability loss, TRAIL sensitization)
22 | CCOC(=O)c1c(NC(=O)c2ccc(S(=O)(=O)N(C)CC3CCCO3)cc2)sc2c1CC(C)(C)NC2(C)C (stereo unspecified) | 26.5%
23 | Cc1csc(SCC(=O)Nc2ccc(C)c(S(=O)(=O)N(C)C)c2)n1 | 1.13%
24 | CC(C)=NN1C(=O)c2ccccc2NC1(C)C | 0.317%
25 | Cc1c(Cl)c([N+](=O)[O-])nn1CC(=O)NCCCN1CCOCC1 | 27.8%
26 | Cc1ccc(S(=O)(=O)N2CCC3(CC2)OCCO3)c(C)c1 | 1.61%
27 | O=C(CCNC(=O)c1ccc(Br)cc1)Nc1cccc(S(=O)(=O)N2CCCCC2)c1 | 5.98%
28 | CN1C(=O)[C@H]2[C@@H](/C=C/c3ccccc3)N3C(=O)CN(Cc4ccc(-c5ccccc5)cc4)C(=O)[C@@]3(C)[C@H]2C1=O | 7.89%
29 | OCC1(Cc2ccccc2C(F)(F)F)CCN(Cc2cccc3cnccc23)CC1 | 2.15%
30 | COC(=O)c1ccccc1N=Nc1c(C)[nH][nH]c1=O | -4%
31 | CCn1c(NC(=O)c2nn(C)cc2Br)nc2ccccc21 | 16.9%
32 | COc1cc(/C=N/Nc2nn3cnnc3c3ccccc23)cc(OC)c1OC | 69.3% (active)
33 | CC(C)CCN1CCN(Cc2cn[nH]c2C2CCCCC2)CC1CCO (stereo unspecified) | 5.07%
34 | O=C(Nc1nc2ccccc2s1)c1ccc2c(c1)OCO2 | 74.6% (active)
35 | Cc1ccc(N/C=C/C(=O)c2ccccc2)cc1C | 78.5% (active)
36 | CN(C(=O)CSc1nnc(-c2ccc3c(c2)OCO3)o1)C1CCS(=O)(=O)C1 (stereo unspecified) | -7.74%
37 | O=C(Oc1ccc(-c2nc(-c3ccccn3)no2)cc1)c1ccccc1 | 72% (active)
38 | COc1cc(C(=O)N(C)Cc2cccc(OC)c2OC)ccc1OCC(=O)Nc1cccc(C(F)(F)F)c1 | 28.6%
39 | COc1cccc(C(=O)Nc2ccc3nc4n(c(=O)c3c2)CCCCC4)c1 | 23.6%
40 | CCN(CC)CCN(C)C(c1ccnc2ccccc12)c1nnnn1-c1ccc2c(c1)OCCO2 (stereo unspecified) | -12.3%
41 | CS(=O)(=O)c1ccc2c(c1)SC1=NC(=O)/C(=C/c3ccco3)C(=N)N12 | 11.3%
42 | O=C1c2ccccc2C(c2nc3ccccc3[nH]2)N1c1ccccc1 (stereo unspecified) | -17.6%

Row | SMILES | inhibition (viability loss, TRAIL sensitization)
43 | CC(=O)c1sc(NC(=O)c2ccc(C)cc2)nc1C | 68.3% (active)
44 | O=C(NCc1ccccc1)C1C(=O)N(Cc2ccccc2)C(=O)C1C1(O)CCCC1 (stereo unspecified) | -9.54%
45 | Cc1cc(/C=C2/C(=N)N3C(=NC2=O)SN=C3S(C)(=O)=O)c(C)n1-c1ccccc1 | 72.2% (active)
46 | CN(C)CCNC(=O)c1ccc(Cl)c2cc3ccccc3nc12 | 56% (active)
47 | COc1ccc2nc(Nc3nc(-c4cc5ccccc5oc4=O)cs3)sc2c1 | 69.2% (active)
48 | COc1ccc2cc(CCl)c(Cl)nc2c1 | -1.84%
49 | CCC(CC)c1nnc(NC(=O)C2CCN(C(=O)c3ccco3)CC2)s1 | -18.9%
50 | CC(=O)Nc1cccc(C(=O)OCC(=O)NCc2cc(C)c(O)c(C)c2)c1 | -2.97%
51 | C[C@@H]1CN([C@H](C)CO)C(=O)CCCn2cc(nn2)CO[C@H]1CN(C)S(=O)(=O)c1ccc(Oc2ccccc2)nc1 | 2.33%
52 | C=C1C(=O)[C@]23C[C@H]1CCC2[C@@]1(C)C(C[C@@H]3O)[C@](C)(C(=O)O)CC[C@@H]1O (stereo partly specified) | 25.6%
53 | CCCCN1CC(N2CCN(Cc3cccc(C)c3)CC2)CS1(=O)=O (stereo unspecified) | 4.54%
54 | COc1cc(NC(=O)c2ccc(-c3csc(C)n3)cc2)c(OC)cc1Cl | 25.1%
55 | ClC1(Cl)CC1CSc1ncn[nH]1 (stereo unspecified) | -13.6%
56 | CC(C)n1cnc2c(NCc3ccccc3)cc(OCC3CCN(C)CC3)cc21 | 54.6% (active)
57 | CN1CC(c2ccccc2)C2(COc3ccccc3C2=O)C12C(=O)Nc1ccccc12 (stereo unspecified) | 1.61%
58 | O=C(NNc1c2ccccc2nc2ccccc12)c1cc2ccccc2cc1O | 11.6%
59 | CC1(C)CC(N2CCN(C(c3ccccc3)c3ccccc3)CC2)=CC(=[N+]2CCCCC2)C1 | 53.6% (active)
60 | CNC(=S)N1CCC(NC(=O)C(Cc2ccc(F)cc2)NC(C)=O)CC1 (stereo unspecified) | -1.63%
61 | O=C(c1cc2c(s1)CCC2)N1CCN(c2ccccc2)CC1 | -1.76%
